# According to ChEMBL document CHEMBL1157539, “Thousands of chemical starting points for antimalarial lead identification” (Nature, 2010):
# Tests used:
# Assay type in all cases: functional
# Plasmodium falciparum [1] = assay: GSK_TCMDC: Inhibition of Plasmodium falciparum 3D7 in whole red blood cells, using parasite LDH activity as an index of growth. Test compounds present at 2uM
# Plasmodium falciparum [2] = assay: GSK_TCMDC: Inhibition of Plasmodium falciparum Dd2 in whole red blood cells, using parasite LDH activity as an index of growth. Test compounds present at 2uM
# HepG2 = assay: GSK_TCMDC: Percent inhibition of human HepG2 cell line. Test compounds present at 10uM.
Structure (SMILES),Inhibition (Plasmodium falciparum [1]) [%],Inhibition (Plasmodium falciparum [2]) [%],Inhibition (HepG2) [%]
COc1cccc(Nc2nc(C)cc(NCc3ccc(-c4c(C)noc4C)cc3)n2)c1,98,42,33
Cc1cccc2nc(-c3ccc(-c4cccc(CN5CCC(C(N)=O)CC5)c4)cc3)[nH]c12.O=C(O)C(F)(F)F,87,16,9
CN(C)C(=O)c1cc(CNCc2ccccc2)ccc1-c1cccc(CNCc2ccc(-c3ccccc3)cc2)c1.O=C(O)C(F)(F)F,90,12,27
FC(F)(F)c1ccc2[nH]c(-c3ccc(-c4cccc(CNCc5ccccc5)c4)s3)nc2c1.O=C(O)C(F)(F)F,100,83,15
COc1ccc2nccc([C@@H](O)CN3CCC(NC(=O)/C=C/c4ccc5cc(C)[nH]c5c4)CC3)c2c1,97,93,7
CC(=O)Nc1ccc(CN2CCC(CNC(=O)c3cc(-c4cccc(C(F)(F)F)c4)cs3)C2)cc1.O=C(O)C(F)(F)F (configuration not stated),97,3,24
Cc1cc(C2CCN(CCCCNC(=O)c3ccc(NC(=O)c4ccc(Cl)cc4)cc3)CC2)c(C)cc1OCc1nccn1C.Cl,100,98,18
O=C(Nc1ccc(OC2CCN(Cc3ccc(F)cc3)C2)c(Cl)c1)c1ccccc1.O=C(O)C(F)(F)F (configuration not stated),91,86,11
Cl.N#Cc1ccc2c(c1)CCN(CCC1CCC(NC(=O)/C=C/c3ccc(Cl)c(Cl)c3)CC1)CC2 (configuration not stated),100,51,31
Cl.Fc1cc(Cl)ccc1Nc1ccnc(Nc2ccc3cn[nH]c3c2)n1,97,56,8
CN1CCN(Cc2cccc(-c3ccc4c(Nc5ccc(Oc6ccccc6)cc5)ccnc4c3)c2)CC1,100,100,41
COc1cc(NC(=O)c2ccc(-c3ccc(C(C)=O)cc3)s2)ccc1OCCN1CCCC1,100,63,31
Nc1ncnc2nc(-c3ccc(F)cc3)cc(-c3ccc(NC(=O)c4ccccc4)cc3)c12,100,97,0
CCCc1cc(Cc2cnc(N)nc2N)cc(CCC)c1OCCCCC(=O)OCC,93,0,1
COc1ccc(CCN(C)CCOc2ccc(NC(=O)COc3ccc4sc5ccccc5c(=O)c4c3)cc2)cc1OC,100,91,99
Cc1ccc(NC(=O)c2ccc(NCCCN(C)Cc3ccccc3)c([N+](=O)[O-])c2)cc1F,100,61,12
O=C(Nc1cccc(CN2CCCN(CC3CC3)CC2)c1)c1ccc(-c2ccccc2)cc1.O=C(O)C(F)(F)F,96,5,15
Cc1cc(N[C@@H](CC(C)C)C(=O)NCCOc2ccccc2)nc(NCCc2ccccc2)n1.O=C(O)C(F)(F)F,94,29,13
COCC(=O)N(Cc1ccccc1-c1cccc(CNCc2ccc3c(c2)OCO3)c1)C1CCN(Cc2ccccc2)CC1.O=C(O)C(F)(F)F,94,72,33
O=C(O)C(F)(F)F.c1ccc(CNCc2cccc(-c3ccc(-c4nc5ccccc5[nH]4)cc3)c2)cc1,97,39,10

Structure (SMILES),Inhibition (Plasmodium falciparum [1]) [%],Inhibition (Plasmodium falciparum [2]) [%],Inhibition (HepG2) [%]
Cc1cc(Nc2ccncc2)n2nc(C)c(-c3ccccc3Cl)c2n1,99,93,2
CN(CCc1ccccn1)c1cccc2c1nc(-c1cccnc1)n2CCNCc1ccccc1.O=C(O)C(F)(F)F,90,97,12
CC(C)Cc1nc2nc(N)nc(N)c2cc1C(C)C,96,3,67
CCN(CC)CCN(Cc1ccc(-c2ccc(C(F)(F)F)cc2)cc1)C(=O)Cn1c(CCc2cc(F)c(F)c(F)c2)nc(=O)c2ccccc21.O=C(O)C(O)C(O)C(=O)O,100,70,31
C[C@H]1CN(Cc2cccc(-c3cc(CNC(=O)c4cccc(C(=O)c5ccc(Cl)c(Cl)c5)c4)ccc3F)c2)CCN1,85,42,40
N#Cc1ccc(N[C@@H](CC2CCCCC2)C(=O)NCc2cc(Cl)cc(Cl)c2)c2ccccc12.O=C(O)C(F)(F)F,94,88,34
COc1cc(OC)cc(C(=O)Nc2ccc(Nc3nc(C)cc(N(C)C)n3)cc2)c1,100,90,11
Cc1ccc(NC(=O)c2ccc3ncccc3c2)cc1OC1CCN(Cc2ccsc2)CC1.O=C(O)C(F)(F)F,93,29,21
Cc1nc(C)c(CC(=O)Nc2cccc(-c3cccc(-c4nc5cccc(C)c5[nH]4)c3)c2)s1,92,35,43
Cl.O=S(=O)(Nc1cc2c(cc1OCCCN1CCCCC1)CCNCC2)c1ccc(-c2ccc(Cl)cc2)cc1,100,19,77
COCCNCc1ccc(-c2cccc(CNC3CCN(Cc4ccccc4)CC3)c2)cc1.O=C(O)C(F)(F)F,100,100,30
CCC(C)Oc1ccc2nc(N)nc(N)c2c1Cl (configuration not stated),96,0,57
CN1CCC(NCc2cccc(-c3ccc(S(=O)(=O)NCc4ccccc4)c(F)c3)c2)CC1.O=C(O)C(F)(F)F,99,99,94
COc1ccc(-c2cncc3ccc(C(=O)NCc4ccncc4)nc23)cc1,100,98,25
O=C(Cc1cccc(Cl)c1)Nc1cccc(-c2c[nH]c3nc(Nc4ccccc4)ncc23)c1.O=C(O)C(F)(F)F,99,70,5
Cc1sc(CNCCCNc2cc(=O)c3ccccc3[nH]2)cc1Br,100,83,12
O=C(C=Cc1ccc(Cl)c(Cl)c1)NCCCCCN1CCC(CCNC(=O)c2cccc3ccccc23)CC1,85,0,17
COc1ccccc1-c1csc(C(=O)NCC2CCN(Cc3ccc(C(C)(C)C)cc3)C2)c1.O=C(O)C(F)(F)F (configuration not stated),93,11,29
COc1cc(CNC[C@@H](O)[C@H](Cc2ccccc2)NC(=O)c2cc(OC(C)C)cc(N3CCCS3(=O)=O)c2)cc(OC)c1.Cl,97,72,0
O=C(NCCCCCN1CCC(c2c[nH]c3ccccc23)CC1)Nc1cccc(Br)c1,84,0,39

Structure (SMILES),Inhibition (Plasmodium falciparum [1]) [%],Inhibition (Plasmodium falciparum [2]) [%],Inhibition (HepG2) [%]
O=C(Nc1cccc(-c2cccc(-c3nc4cc(F)ccc4[nH]3)c2)c1)c1csnn1,95,29,23
CN(CC(=O)Nc1cc(C(F)(F)F)ccc1-n1cncn1)Cc1nc2ccccc2s1,87,64,3
COc1ccc(CNC2CCN(C)CC2)cc1-c1ccc(S(=O)(=O)NCc2ccccc2)cc1.O=C(O)C(F)(F)F,100,99,56
CC(C)NCc1cccc(-c2ccc(-c3nc4cc(C(F)(F)F)ccc4[nH]3)cc2)c1.O=C(O)C(F)(F)F,99,96,7
CN(C)CCCOc1ccc(CN2CC[C@H](NC(=O)c3ccc(Cl)c(Cl)c3)C2)cc1Br.O=C(O)C(F)(F)F,100,34,11
CCCNCc1ccc(-c2ccc(CN(CCOC)C(=O)c3ccccc3)cc2)nc1.O=C(O)C(F)(F)F,94,25,16
CCN(CC)CCOc1ccc(C(O)(C#CC(O)(c2ccc(Br)cc2)c2ccc(OCCN(CC)CC)cc2)c2ccc(Br)cc2)cc1 (configuration not stated),99,99,99
CC(=O)C1=NN(c2ccc(Cl)cc2)C(c2cccs2)N1c1ccccc1 (configuration not stated),88,70,0
CN1CCC(N2CCC(Oc3cccc(C(=O)NCCCC4CCCC4)c3)CC2)CC1,100,48,41
O=C(C1CCN(c2nnnn2-c2ccccc2)CC1)N1CCc2ccccc2C1,97,97,0
O=C(NCc1cccc(C(F)(F)F)c1)C(c1cc2ccccc2o1)N1CCN(C(c2ccccc2)c2ccccc2)CC1 (configuration not stated),91,80,0
COc1ccc(/C=C/C(=O)N2CCc3cc4nccc(N5CCN6CCC[C@H]6C5)c4cc32)cc1,100,98,0
CN(CCN(C)CC(O)c1ccc(Cl)c(Cl)c1)CC(O)c1ccc(Cl)c(Cl)c1.Cl (configuration not stated),91,73,22
CCOc1cc(C)ccc1N(C1CCN(CCCCNC(=O)c2ccc(-c3ccc(C(F)(F)F)cc3)cc2)CC1)S(=O)(=O)c1ccccc1,88,85,14
Cc1ccc(CN2CCN(CC(O)COc3ccc4c(c3)CCC4)CC2)cc1 (configuration not stated),95,0,0
Cc1ccc(NC(=O)Cc2noc(CC3CCCN3C(=O)N[C@@H](C)c3ccccc3)n2)cc1 (some centres not stated),95,90,1
Cl.N=C(N)Nc1ccc(CCc2ccc(NC(=N)N)cc2)cc1,96,95,57
O=C1COC2(CN1CC1CCN(Cc3ccc(O)c(Cl)c3)C1)c1ccccc1-c1ccccc12.O=CO (configuration not stated),93,50,6
Cc1c(Oc2ccc(-n3ccnc3)cc2)ncnc1N1CCC2(CC1)CNCc1ccccc12.O=C(O)C(F)(F)F,95,58,26
